# Screening data as filed in PubChem BioAssay.
# In the library only some 8.1% were active in any assay of this set; here they are far more common.
# MCF10A rereplic – DNA re-replication induction in MCF 10a cells; MCF 10A DNA re-replication, Hoechst nuclear intensity, 48 h; Potency, µM (series often up to 46.1 µM), for inactives: at the top dose activity, positive = re-replication, usual class: activators; 2.9% of 350,000 active; note: % of control where 0% means no effect; nearly all actives have a fitted effect of over 50% in size
# ELG1 DNA repair – inhibitors of ELG1-dependent DNA repair in HEK293T cells; HEK293T ELG1-luciferase reporter, luminescence, 16 h; DNA damage induced by 5-fluorouridine; Potency, µM (doses to about 46.1 µM), without a hit: at the highest dose activity change, negative = inhibition, actives largely listed as inhibitors; 2.3% of 330,000 active; AID 504467; note: % is set by controls: 0 for no effect and ±100 for the full control effect; nearly all actives have a fitted effect of over 55% in size
#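 5-Fluorouridine DNA damage + compound/DMSO, 2,000 cells/well, 16 h, 37 °C/5% CO2. ONE-Glo, 30 min RT, luminescence. Readout = decrease in reporter signal.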
# KB-3-1 cytotox – kills parental KB-3-1 adenocarcinoma cells; KB-3-1 viability, CellTiter-Glo ATP luminescence, 72 h; Potency, µM (titrated, usually from 46.1 µM), hits mostly cytotoxic; 1.4% of 400,000 active; note: % is set by controls: 0 for no effect and ±100 for the full control effect; nearly all actives have a fitted effect of over 60% in size
#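 72 h, 37 °C compound treatment of KB-3-1 parental cells; CellTiter-Glo added, 10 min, luminescence read. Data corrected against DMSO-only plates and normalized before curve fitting.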
# KB-V1 MDR tox – KB-V1 MDR subline cytotoxicity; KB-V1 MDR cells viability, CellTiter-Glo, 72 h; Potency, µM (doses to about 46.1 µM), actives largely listed as cytotoxic; 3.4% of 400,000 active; note: % is set by controls: 0 for no effect and ±100 for the full control effect; nearly all actives have a fitted effect of over 60% in size
#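 KB-V1, DMEM (no phenol red) + 10% FBS; cpd pin-transferred, titration series; 72 h, 37 degrees C; CellTiter-Glo, luminescence. Data normalized, curve-fit.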
# SW480 rereplic – DNA re-replication induction in SW480 cells | Potency, µM (top dose mostly 46.1 µM), for the others: at the top dose re-replication activation, actives largely listed as activators | 1.8% of 340,000 active | SW480 DNA re-replication, Hoechst DNA content imaging, 48 h; note: % of control where 0% means no effect; nearly all actives have a fitted effect of over 55% in size
#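 Per well, 250 cells were exposed to pinned compound for 48 hr. Nuclear DNA was visualised with Hoechst (40 min, 37 C) and total object intensity recorded by fluorescence scanning.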
# * hit, by the source's call; i = inactive; ? = inconclusive; . = no result shown. Calls come from the whole dose curve; as a rule, active = well fitted curve in the direction sought with a large enough effect; inconclusive = small, poorly fitted or top-dose-only effect, or another doubt; inactive = no such curve, though single readings can be large; an effect the other way counts as inactive or inconclusive. Potency is the fitted concentration of half-maximal effect.
SMILES,MCF10A rereplic,ELG1 DNA repair,KB-3-1 cytotox,KB-V1 MDR tox,SW480 rereplic
COCCCNC(=S)N1CCCN(c2nc3cc(C)c(C)cc3cc2C#N)CC1,18µM*,?,i,i,?
CCCN1CCc2c(sc3nc(SCC)n(-c4ccccc4)c(=O)c23)C1,?,-28%,i,i,5%
CC/C(=N/NC(=O)c1ccc(Br)o1)c1ccc(Cl)cc1,1%,20%,i,15µM*,-107%
CC(/C=C1\SC(=S)N(NC(=O)c2ccc(C)cc2)C1=O)=C\c1ccccc1,14%,-3%,i,i,12%
Cc1nc(-c2cccnc2)sc1C(=O)Nc1ccc(Cl)cc1,10%,-18%,i,18µM*,-8%
c1ccc(Cn2nnnc2C(c2cccs2)N2CCCCCC2)cc1 (stereo unspecified),-3%,-14%,i,16µM*,-5%
COc1cc(Cn2c3ccc(NC(=O)CCc4ccc(O)cc4)cc3c(=O)n2C)ccc1F,.,.,5.8µM*,i,.
CCOC(=O)c1c(NC(=O)CSc2nnc(C)s2)sc2c1CCC(C)C2 (stereo unspecified),?,-26%,i,10µM*,1%
Cc1ccc(S(=O)(=O)NC(=NCC(=O)O)c2ccccc2)cc1,-8%,1%,i,i,-4%
C[C@H](CO)N1C[C@H](C)[C@@H](CN(C)S(C)(=O)=O)Oc2ccc(NS(=O)(=O)c3ccccc3)cc2C1=O,?,-2%,i,?,?
COc1ccc(CCNC(=O)c2cc(-c3cc(C)c(C)cc3O)n[nH]2)cc1OC,3%,-10%,i,i,0%
CSc1nc(N(C)NC(=O)c2ccc(Cl)cc2)c2ccccc2n1,?,-20%,0.58µM*,2.9µM*,0.58µM*
C/C(=N\Nc1nc2ccccc2[nH]1)c1ccc2c(c1)OCO2,?,-7%,i,?,21µM*
COc1ccc(CCNC(=O)Cc2cc(=O)[nH]c(=O)[nH]2)cc1OC,3%,8%,i,i,-2%
CC(C)(C)C(=O)Nc1cc2nn(-c3ccccc3)nc2cc1Cl,?,?,i,i,7.3µM*
COC(=O)c1cc(NC(=O)Cc2coc3cc(OC)ccc23)cc(C(=O)OC)c1,0%,16µM*,i,i,-1%
CCOC(=O)c1ccccc1OC(=O)NNc1ccccc1,4%,.,12µM*,i,-7%
O=C(CCNS(=O)(=O)c1ccccc1)N1CCN(C(c2ccccc2)c2ccccc2)CC1,.,23µM*,.,.,.
COc1ccc(Cl)cc1C(=O)NNC(=O)c1csc(N2CCOCC2)n1,1%,6%,i,i,0%
N#CCCn1cc(C(CC(=O)c2ccc(Br)cc2)C(=O)O)c2ccccc21 (stereo unspecified),10%,-2%,i,i,-9%
Cc1ccc(NC(=O)CSc2n[nH]c(-c3ccccn3)n2)cc1,?,?,?,i,5.2µM*
Cc1cc2c(c(SCC(N)=O)n1)C(=O)OC2,1%,1%,i,i,-4%
O=C(NC1CCCCC1)N1CCCC(c2nc(-c3cccs3)no2)C1 (stereo unspecified),?,?,i,i,26%
O=c1cc(-c2ccccc2Cl)oc2c(NS(=O)(=O)c3cc(Cl)cc(Cl)c3O)ccc(O)c12,-32%,?,?,18µM*,20%
COC(=O)C1=C(C)N(Cc2ccccc2)C(=NCc2cccc(C(F)(F)F)c2)N[C@H]1c1cccc(F)c1,12µM*,?,?,?,?
SMILES,MCF10A rereplic,ELG1 DNA repair,KB-3-1 cytotox,KB-V1 MDR tox,SW480 rereplic
COc1ccc(OC)c(N(CC(=O)N2CCN(c3cc(Cl)ccc3C)CC2)S(C)(=O)=O)c1,9%,-25%,i,23µM*,-2%
CCOc1cc(-c2cc(-c3ccccc3)nc(N)c2C#N)ccc1O,?,?,i,i,?
COc1ccccc1-c1sc2cc3c(cc2c1-c1ccc(OCCN2CCCCC2)cc1)OCO3,10µM*,-1%,?,?,5%
CCOC(=O)c1c(C)c(C(=O)Nc2ccc3c(c2)OCCO3)c(C)n1C,?,?,?,15µM*,4%
CCC1(C(=O)c2ccccc2)C2c3cc(Br)ccc3OC(=O)C21C(=O)N1CCOCC1 (stereo unspecified),5%,-9%,i,i,-14%
COc1ccc(-c2cc(C(F)(F)F)nc(SCC(=O)NCc3ccco3)n2)cc1OC,-1%,23µM*,i,i,-4%
Cc1ccccc1CN1CCc2c(OCC(=O)N3CCCc4ccccc43)cccc2C1=O,?,?,21µM*,?,15%
Cc1ccc(C(=O)C(C(=O)/C=C/c2ccccc2)=C2SCCCS2)cc1,21µM*,18µM*,8.2µM*,i,?
Cc1cccc(N2CCN(C(=O)C3CCN(S(=O)(=O)N4CCOCC4)CC3)CC2)c1C,13%,18µM*,i,?,-26%
O=C(/C=C/c1ccccc1)N1CCN(c2cccc(Cl)n2)CC1,-1%,-15%,i,18µM*,-2%
COc1ccc(NC(=O)Nc2cnccn2)c(OC)c1,-17%,17%,5.2µM*,5.8µM*,-6%
O=C1C=CCC(/C=C/c2ccccc2)O1 (stereo unspecified),15µM*,18µM*,?,?,16µM*
CCC(C)NC(=O)CSc1nnc(-c2ccc(C(C)(C)C)cc2)n1C (stereo unspecified),?,-40%,i,i,2%
O=C(Nc1nccs1)c1ccc(COc2ccc(Cl)cc2)o1,18%,.,i,?,-3%
Cc1cccc(N2C(=O)C(Oc3ccc(Cl)cc3Cl)C2C=O)c1C (stereo unspecified),18µM*,6%,?,?,?
COc1ccccc1N1CCN(CC(=O)c2c(C)[nH]c3ccccc23)CC1,?,-18%,?,i,0%
O=C(Nc1ccc(OC(F)F)cc1)Nc1cccc(C(F)(F)F)c1,?,-8%,8.2µM*,13µM*,?
CCCCN(Cc1ccccc1)S(=O)(=O)c1cc2c(cc1Br)CC(C)N2C(C)=O (stereo unspecified),?,.,?,i,?
O=C(Cn1c(=O)oc2ccccc21)Nc1ccc(F)c(F)c1,0%,3%,i,i,-10%
c1ccc(-n2cnc3cc(NCc4cccs4)ccc32)cc1,?,?,?,10µM*,13µM*
O=C(NCc1ccccc1Cl)C(=O)NCC1OCCCN1S(=O)(=O)c1cccs1 (stereo unspecified),?,1%,i,?,?
CC(=O)Nc1nc(-c2ccc([N+](=O)[O-])cc2)cs1,0%,3%,i,i,-42%
Cc1c(NC(=O)CN2C(=O)NC(C)(c3ccccc3)C2=O)c(=O)n(-c2ccccc2)n1C (stereo unspecified),-7%,2%,i,i,5%
Cc1cccc(-c2noc(CCCC(=O)N3CCOCC3)n2)c1,3%,12%,i,21µM*,-8%
CCCn1nnc(NC(=O)c2cc3ccccc3o2)n1,6%,?,i,?,-8%
